From PubChem BioAssay (NCI) come the findings set out here.

About 83,000 compounds went through this panel and 20% of them were active in at least one assay; those are over-represented in the sample as a whole.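 Step 1: grow cells in 96-well plates. Step 2: add test compound at a single concentration. Step 3: incubate 48 h. Step 4: record percent growth.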 Values without a mark were called inactive. Calls of active or inactive are those of the source. The calls were made as follows: active = growth percent below 10; inactive = the rest.

In the assay the test system is MDA-MB-468 breast. Put plainly: NCI-60 one-dose screen, 48 h (100 = growth as untreated, 0 = no growth, -100 = all killed). The settings on record: 10 µM unless noted.
As to `Cc1ccc(C(=O)O)o1`, the growth was 112%.

In the case of `CC(C)c1ccc(S(=O)(=O)NC(=O)NC2CCCC2)cc1`, the growth was 96.2%.

`O=C(O)c1cn(C2CC2)c2cc(N3CCN(C(=O)N/N=C/c4cccc5ccccc45)CC3)c(F)cc2c1=O`: the growth is 103%.

Turning to `O=C(/C=C/c1cccnc1)c1ccccc1`, the growth was 99.2%. As for `COC(=O)c1ccc2[nH]c(O)c(C(=Nc3ccc(N(C)C(=O)CN4CCN(C)CC4)cc3)c3ccccc3)c2c1`, the figure is 52.3%.

For the molecule `BrCCCc1n(Cc2ccc3ccccc3c2)c2ccccc2[n+]1Cc1ccc2ccccc2c1`, the growth was -68% (active). As for `CCN(CCCNc1cc2c(c(N)c1S(=O)(=O)O)C(=O)c1ccccc1C2=O)c1ccccc1`, the figure is 89%; as for `Cc1cc(NCCCN(C)C)c2ccc3c(ccc4c(NCCCN(C)C)cc(C)nc43)c2n1`, -88.9% (active); as for `Cc1nc2ccccc2c(/C=C/c2ccccc2)c1C(=O)/C=C/c1ccccc1`, 35.6%. To `COc1cccc(N2CCN(c3ncnc4c3[nH]c3ccc(F)cc34)C[C@@H]2C)c1` belongs -12.5% (active). To `C[C@H](C(=O)N(CCc1ccc(Cl)c(Cl)c1)Cc1cncs1)[C@@H]1CC[C@H](C[C@H](C)n2cc(CN3CCC(c4ccc(Cl)cc4)CC3)nn2)O1` belongs 90.3%. In the case of `Cc1ccc(NC(=O)/C=C/c2ccc(OCCCOc3ccc4c(C)cc(=O)oc4c3)cc2)cc1`, the growth was 77.5%. To `O=C1Nc2ccc(Br)cc2C12Oc1ccccc1C1CC(c3ccc(F)cc3)=NN12` (centres undefined) belongs 82.1%; to `COC(=O)c1c2c(c(C)[n+]([O-])c1C)C(=O)C=C(NCc1ccccc1)C2=O`, -68.9% (active).
